The full data set covers some 7,900 targets. This sample favours those with a hit. About 0.6% of all pairs of compound and target were hits.
Experiments:
Test in all cases: log2 fold change, soluble protein after heating vs DMSO (PISA); higher = thermal stabilisation; K562 cells, 10 uM, 30 min; active = over 0.2 and 3.5 SD of the protein, either way, in both replicates (recomputed)
[1] = compound: CC[C@@H]1C(=O)N(C)c2cnc(Nc3ccc(C(=O)NC4CCN(C)CC4)cc3OC)nc2N1C1CCCC1
How it was run: (§1)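 K562 cells at 2×10^6 cells/mL were treated with 10 μM compound for 30 min. Aliquots were heated for 3 min across 48°C-58°C, pooled, and extracted in PBS with 0.5% NP-40 at 4°C; soluble protein was the supernatant after 21,000xg for 90 min. Soluble protein was quantified by TMTpro 16plex LC-MS/MS with channel sums equalised, and reported as log2 fold change in thermal stability against DMSO controls, with values from duplicates.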

[2] = compound: CC[C@@H]1C(=O)N(C)c2cnc(Nc3ccc(C(=O)N[C@H]4CC[C@H](N5CCN(CC6CC6)CC5)CC4)cc3OC)nc2N1C(C)C [volasertib]
How it was run: as §1

[3] = compound: CC[C@H](C)N1C=C(C2=C(C=C(C=C21)C3=CN=C(C=C3)N4CCNCC4)C(=O)NCC5=C(C=C(NC5=O)C)C)C
How it was run: as §1

[4] = compound: CC[C@H](C)[C@@H](C(=O)N[C@@H]([C@@H](C)O)C(=O)N[C@@H](CC(C)C)C(=O)[C@]1(CO1)C)NC(=O)[C@H]([C@@H](C)CC)N(C)C(=O)C [epoxomicin]
How it was run: as §1

[5] = compound: CCn1c(C(=O)N(C2CC2)C2CC2)cc2c3c(ncn3C)c(Nc3cc(C)n(C)n3)nc21
How it was run: as §1

[6] = compound: CCn1cc(-c2ccnc3[nH]c(-c4cccc(CN(C)C)c4)cc23)c(-c2ccc(NC(=O)N(C)C)cc2)n1
How it was run: as §1

[7] = compound: CN(C)CC(=O)Nc1ccc2[nH]c(=O)c3ccccc3c2c1
How it was run: as §1

[8] = compound: CN(CCOC1=CC=C(C=C1)C[C@H]2C(=O)NC(=O)S2)C3=CC=CC=N3 (racemic) [rosiglitazone]
How it was run: as §1

[9] = compound: CN1C2=C(C3=C1C(=O)N(N=C3)CC4=CC(=CC=C4)N)SC(=C2)S(=O)C
How it was run: as §1

[10] = compound: CN1CCC(CNc2ccc3ncc(-c4cccc(OC(F)(F)F)c4)n3n2)CC1
How it was run: as §1

Measured: log2 fold change

TIPRL (UniProt O75663)
UniProt O75663, sequence (O75663 whole entry, looked up): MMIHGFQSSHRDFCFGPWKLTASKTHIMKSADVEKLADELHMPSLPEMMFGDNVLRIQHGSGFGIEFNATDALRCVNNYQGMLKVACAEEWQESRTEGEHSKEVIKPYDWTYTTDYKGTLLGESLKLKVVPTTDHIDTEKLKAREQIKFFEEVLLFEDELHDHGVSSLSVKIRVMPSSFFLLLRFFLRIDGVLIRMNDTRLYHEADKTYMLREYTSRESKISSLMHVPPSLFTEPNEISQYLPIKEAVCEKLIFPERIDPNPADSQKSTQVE
active: [2] -0.23
inactive: [1] -0.061 | [3] 0.072 | [4] 0.025 | [5] -0.012 | [6] -0.057 | [7] 0.032 | [8] 0.085 | [9] 0.021 | [10] -0.214

SRRM2 (UniProt Q9UQ35)
inactive: [1] -0.025 | [2] 0.009 | [3] 0.046 | [4] -0.071 | [5] -0.016 | [6] -0.072 | [7] 0.053 | [8] 0.046 | [9] 0.062 | [10] -0.222

SUGP1 (UniProt Q8IWZ8)
active: [2] -0.341
inactive: [1] -0.155 | [3] 0.056 | [4] 0.062 | [5] -0.102 | [6] -0.007 | [7] 0.021 | [8] 0.042 | [9] -0.028 | [10] -0.081

SMIM20 isoform 2 (UniProt Q8N5G0)
UniProt Q8N5G0, sequence (Q8N5G0 whole entry, looked up): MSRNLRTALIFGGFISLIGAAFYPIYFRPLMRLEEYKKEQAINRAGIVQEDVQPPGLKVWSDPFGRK
active: [4] 0.483
inactive: [1] 0.069 | [2] 0.048 | [3] -0.033 | [5] 0.038 | [6] -0.065 | [7] 0.007 | [8] 0.036 | [9] 0.051 | [10] 0.002

SMARCAD1 isoform 2 (UniProt Q9H4L7)
inactive: [1] -0.085 | [3] 0.057 | [4] 0.046 | [5] -0.055 | [6] -0.1 | [7] 0.04 | [8] 0.071 | [9] -0.037 | [10] -0.1
active: [2] -0.378

STK38 (UniProt Q15208)
active: [2] -0.363
inactive: [1] -0.107 | [3] 0.106 | [4] 0.035 | [5] 0 | [6] 0.003 | [7] 0.059 | [8] 0.05 | [9] -0.005 | [10] -0.068

STK25 (UniProt O00506)
inactive: [1] -0.031 | [2] -0.107 | [3] 0.024 | [4] 0.033 | [5] -0.041 | [6] -0.008 | [7] -0.024 | [8] 0.077 | [9] 0.017 | [10] -0.216

SLC25A38 (UniProt Q96DW6)
inactive: [1] 0.013 | [2] 0.009 | [3] -0.002 | [4] -0.025 | [5] 0.048 | [6] 0 | [7] -0.02 | [8] -0.028 | [9] -0.017 | [10] -0.048

STEAP3 isoform 2 (UniProt Q658P3)
UniProt Q658P3, sequence (Q658P3 whole entry, looked up): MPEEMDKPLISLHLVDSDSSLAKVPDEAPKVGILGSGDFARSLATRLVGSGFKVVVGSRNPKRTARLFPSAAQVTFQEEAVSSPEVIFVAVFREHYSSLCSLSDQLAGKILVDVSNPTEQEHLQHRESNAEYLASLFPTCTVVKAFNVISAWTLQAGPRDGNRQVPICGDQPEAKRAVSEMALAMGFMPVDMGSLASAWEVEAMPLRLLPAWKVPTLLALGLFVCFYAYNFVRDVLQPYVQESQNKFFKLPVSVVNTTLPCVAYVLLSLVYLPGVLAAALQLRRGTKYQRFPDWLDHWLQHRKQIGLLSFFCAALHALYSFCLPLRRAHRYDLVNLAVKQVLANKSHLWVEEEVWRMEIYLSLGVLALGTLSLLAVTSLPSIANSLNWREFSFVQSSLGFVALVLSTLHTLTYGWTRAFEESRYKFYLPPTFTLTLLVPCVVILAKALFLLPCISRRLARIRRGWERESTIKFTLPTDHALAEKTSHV
inactive: [1] 0.036 | [2] -0.013 | [3] -0.023 | [4] 0.01 | [5] 0.028 | [6] -0.084 | [7] 0.002 | [8] 0.021 | [9] 0.041 | [10] -0.096

SLC7A6 (UniProt Q92536)
inactive: [1] 0.048 | [2] 0.042 | [3] -0.099 | [4] 0.211 | [5] 0.014 | [6] -0.018 | [7] 0.04 | [8] 0.023 | [9] -0.036 | [10] 0.122

SMC5 (UniProt Q8IY18)
inactive: [1] 0.042 | [2] 0.054 | [3] -0.009 | [4] 0.018 | [5] -0.023 | [6] -0.025 | [7] 0.033 | [8] 0 | [9] 0.005 | [10] 0.037

SUMO1 (UniProt P63165)
UniProt P63165, sequence (P63165 whole entry, looked up): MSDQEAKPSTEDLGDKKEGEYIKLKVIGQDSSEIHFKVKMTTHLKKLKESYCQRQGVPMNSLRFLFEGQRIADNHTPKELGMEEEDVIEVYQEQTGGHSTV
inactive: [1] 0.034 | [2] -0.035 | [3] -0.046 | [4] -0.011 | [5] 0.088 | [6] 0.015 | [7] 0.021 | [8] 0.002 | [9] 0.038 | [10] 0.007

SMAP2 (UniProt Q8WU79)
UniProt Q8WU79, sequence (Q8WU79 whole entry, looked up): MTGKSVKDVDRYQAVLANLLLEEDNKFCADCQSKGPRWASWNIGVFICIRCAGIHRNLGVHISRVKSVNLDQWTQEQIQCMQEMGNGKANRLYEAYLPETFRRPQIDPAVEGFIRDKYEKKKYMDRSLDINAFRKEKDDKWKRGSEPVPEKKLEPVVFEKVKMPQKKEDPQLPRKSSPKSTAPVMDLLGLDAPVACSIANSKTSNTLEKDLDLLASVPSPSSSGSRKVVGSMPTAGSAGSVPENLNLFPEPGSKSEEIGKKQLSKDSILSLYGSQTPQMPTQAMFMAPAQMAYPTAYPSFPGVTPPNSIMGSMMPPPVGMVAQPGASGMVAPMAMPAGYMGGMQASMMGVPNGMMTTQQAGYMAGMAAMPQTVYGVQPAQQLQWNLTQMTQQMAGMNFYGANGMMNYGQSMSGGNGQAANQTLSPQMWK
active: [2] -0.3
inactive: [1] -0.054 | [3] 0.131 | [4] 0.056 | [5] -0.015 | [6] -0.009 | [7] 0.008 | [8] 0.073 | [9] -0.021 | [10] 0.015

SURF2 (UniProt Q15527)
inactive: [1] -0.002 | [2] -0.046 | [3] 0.014 | [4] 0.04 | [5] -0.008 | [6] -0.078 | [7] 0.037 | [8] 0 | [9] -0.043 | [10] 0.024

SP100 isoform 4 (UniProt P23497)
inactive: [1] -0.021 | [2] -0.065 | [3] 0.012 | [4] -0.006 | [5] 0.023 | [6] 0.056 | [7] -0.045 | [8] -0.009 | [9] -0.059 | [10] -0.064

STAT3 (UniProt P40763)
inactive: [3] 0.056 | [4] 0.002 | [5] -0.052 | [6] -0.059 | [7] 0.052 | [8] 0.063 | [9] -0.047
active: [1] -0.336 | [2] -0.767 | [10] -0.275

SUCLA2 (UniProt Q9P2R7)
inactive: [1] 0.013 | [2] -0.105 | [3] 0.052 | [4] 0.016 | [5] 0.01 | [6] -0.049 | [7] 0.018 | [8] 0.065 | [9] -0.071 | [10] -0.05

SYMPK (UniProt Q92797)
active: [2] -0.5
inactive: [1] -0.341 | [3] -0.289 | [4] 0.073 | [5] -0.036 | [6] -0.026 | [7] 0.123 | [8] 0.13 | [9] 0.076 | [10] -0.141

STK4 (UniProt Q13043)
UniProt Q13043, sequence (Q13043 whole entry, looked up): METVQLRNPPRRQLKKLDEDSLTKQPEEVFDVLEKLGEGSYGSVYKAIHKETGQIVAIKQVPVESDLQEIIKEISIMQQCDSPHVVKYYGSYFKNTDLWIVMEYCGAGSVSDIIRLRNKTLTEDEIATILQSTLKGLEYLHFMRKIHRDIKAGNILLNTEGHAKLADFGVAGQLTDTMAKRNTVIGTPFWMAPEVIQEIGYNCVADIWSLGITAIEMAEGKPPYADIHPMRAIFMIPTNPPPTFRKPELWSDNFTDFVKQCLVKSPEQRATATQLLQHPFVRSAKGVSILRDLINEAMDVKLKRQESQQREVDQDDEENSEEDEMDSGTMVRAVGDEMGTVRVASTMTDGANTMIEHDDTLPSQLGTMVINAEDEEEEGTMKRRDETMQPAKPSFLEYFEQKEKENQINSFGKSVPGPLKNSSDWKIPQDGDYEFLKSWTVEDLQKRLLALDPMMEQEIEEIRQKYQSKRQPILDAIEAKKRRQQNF
inactive: [1] 0.024 | [2] 0.006 | [3] 0.014 | [4] 0.033 | [5] -0.029 | [6] -0.041 | [7] 0.013 | [8] 0.03 | [9] 0.004 | [10] -0.061

SUOX (UniProt P51687)
UniProt P51687, sequence (P51687 whole entry, looked up): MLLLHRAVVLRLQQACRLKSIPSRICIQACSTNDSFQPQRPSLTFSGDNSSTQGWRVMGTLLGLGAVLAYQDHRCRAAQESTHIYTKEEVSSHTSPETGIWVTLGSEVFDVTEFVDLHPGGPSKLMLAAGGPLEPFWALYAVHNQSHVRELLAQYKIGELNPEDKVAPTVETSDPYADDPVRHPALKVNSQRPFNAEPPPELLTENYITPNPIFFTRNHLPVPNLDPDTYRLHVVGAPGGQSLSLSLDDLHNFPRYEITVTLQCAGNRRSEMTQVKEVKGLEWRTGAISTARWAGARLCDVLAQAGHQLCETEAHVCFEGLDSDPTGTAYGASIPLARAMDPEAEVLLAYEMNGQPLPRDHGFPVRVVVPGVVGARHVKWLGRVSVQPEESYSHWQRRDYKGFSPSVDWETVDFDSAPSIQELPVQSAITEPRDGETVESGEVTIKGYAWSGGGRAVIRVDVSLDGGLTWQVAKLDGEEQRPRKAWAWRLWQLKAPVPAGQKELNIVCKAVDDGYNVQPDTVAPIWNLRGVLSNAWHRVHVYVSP
inactive: [1] 0.003 | [2] -0.04 | [3] -0.02 | [4] 0.013 | [5] 0.026 | [6] 0 | [7] 0.005 | [8] 0.012 | [9] -0.07
active: [10] -0.31

SNW1 (UniProt Q13573)
inactive: [1] 0.094 | [2] 0.078 | [3] -0.052 | [4] -0.012 | [5] 0.03 | [6] 0.044 | [7] -0.027 | [8] -0.047 | [9] 0 | [10] 0.078

TGFBI (UniProt Q15582)
UniProt Q15582, sequence (Q15582 whole entry, looked up): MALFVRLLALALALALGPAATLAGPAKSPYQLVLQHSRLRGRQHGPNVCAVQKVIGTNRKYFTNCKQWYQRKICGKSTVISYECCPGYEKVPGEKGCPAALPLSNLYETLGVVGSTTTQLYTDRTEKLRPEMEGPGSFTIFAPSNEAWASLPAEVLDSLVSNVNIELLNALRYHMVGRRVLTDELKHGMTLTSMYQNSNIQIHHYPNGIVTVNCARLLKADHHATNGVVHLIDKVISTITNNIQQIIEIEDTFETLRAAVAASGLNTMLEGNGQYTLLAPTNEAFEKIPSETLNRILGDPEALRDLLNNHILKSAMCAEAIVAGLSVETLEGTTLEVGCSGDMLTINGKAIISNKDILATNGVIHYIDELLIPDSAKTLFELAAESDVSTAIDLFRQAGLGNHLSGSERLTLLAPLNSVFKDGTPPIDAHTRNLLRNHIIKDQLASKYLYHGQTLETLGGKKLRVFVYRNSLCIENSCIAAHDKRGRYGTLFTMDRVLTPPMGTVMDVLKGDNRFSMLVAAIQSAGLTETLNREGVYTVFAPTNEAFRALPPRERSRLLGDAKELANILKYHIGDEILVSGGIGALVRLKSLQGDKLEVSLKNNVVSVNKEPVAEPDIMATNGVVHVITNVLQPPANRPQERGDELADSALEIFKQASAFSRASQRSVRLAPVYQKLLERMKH
inactive: [1] -0.089 | [2] -0.211 | [3] -0.044 | [4] -0.33 | [5] -0.026 | [6] 0.068 | [7] -0.128 | [8] 0.118 | [9] 0.171 | [10] -0.142

SLC4A2 (UniProt P04920)
UniProt P04920, sequence (P04920 whole entry, looked up): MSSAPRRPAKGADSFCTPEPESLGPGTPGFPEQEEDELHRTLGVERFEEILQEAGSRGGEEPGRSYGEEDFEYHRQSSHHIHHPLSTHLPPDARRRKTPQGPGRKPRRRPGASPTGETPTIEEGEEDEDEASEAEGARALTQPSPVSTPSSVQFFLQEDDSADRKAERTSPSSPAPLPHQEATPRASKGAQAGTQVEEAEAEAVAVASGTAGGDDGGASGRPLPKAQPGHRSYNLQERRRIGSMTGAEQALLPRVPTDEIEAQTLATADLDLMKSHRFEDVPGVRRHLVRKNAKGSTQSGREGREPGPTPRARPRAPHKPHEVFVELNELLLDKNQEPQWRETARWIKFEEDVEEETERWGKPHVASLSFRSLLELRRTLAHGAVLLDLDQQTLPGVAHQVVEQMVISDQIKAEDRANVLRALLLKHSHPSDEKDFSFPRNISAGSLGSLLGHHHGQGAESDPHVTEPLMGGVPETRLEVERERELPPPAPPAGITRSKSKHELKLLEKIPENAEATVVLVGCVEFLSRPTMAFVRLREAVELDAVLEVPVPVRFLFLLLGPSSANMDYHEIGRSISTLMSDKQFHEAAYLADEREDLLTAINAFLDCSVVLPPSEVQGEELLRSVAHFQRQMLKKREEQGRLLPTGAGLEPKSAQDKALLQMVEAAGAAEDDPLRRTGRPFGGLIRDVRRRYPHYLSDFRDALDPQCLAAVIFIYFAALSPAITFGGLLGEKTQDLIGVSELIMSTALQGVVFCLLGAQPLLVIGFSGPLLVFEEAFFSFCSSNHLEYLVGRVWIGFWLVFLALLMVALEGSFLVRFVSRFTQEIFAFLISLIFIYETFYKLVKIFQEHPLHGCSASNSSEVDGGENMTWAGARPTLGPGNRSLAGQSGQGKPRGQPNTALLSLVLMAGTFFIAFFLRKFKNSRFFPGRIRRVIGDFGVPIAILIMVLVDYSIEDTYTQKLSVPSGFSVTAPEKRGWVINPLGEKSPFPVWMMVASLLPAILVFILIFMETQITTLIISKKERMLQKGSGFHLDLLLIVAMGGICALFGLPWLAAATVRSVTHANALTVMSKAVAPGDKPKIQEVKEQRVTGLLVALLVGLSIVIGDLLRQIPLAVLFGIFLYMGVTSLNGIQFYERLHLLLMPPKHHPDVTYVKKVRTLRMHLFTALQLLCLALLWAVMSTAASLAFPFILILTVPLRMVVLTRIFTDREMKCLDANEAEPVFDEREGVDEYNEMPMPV
inactive: [1] 0.039 | [2] -0.071 | [3] -0.044 | [4] 0.029 | [5] -0.021 | [6] -0.028 | [7] 0.022 | [8] 0.066 | [9] 0.035 | [10] -0.018

TEX264 (UniProt Q9Y6I9)
inactive: [1] 0.016 | [2] 0.356 | [3] -0.073 | [4] 0 | [5] -0.201 | [6] 0.499 | [7] 0.098 | [8] 0.039 | [9] 0.182 | [10] 0.262

SPECC1 (UniProt Q5M775)
inactive: [1] 0.109 | [2] 0.052 | [3] -0.013 | [4] -0.101 | [5] 0.037 | [6] 0.004 | [7] -0.111 | [8] 0.023 | [9] 0.07 | [10] -0.012

SMAD2 (UniProt Q15796)
active: [2] -0.347
inactive: [1] -0.067 | [3] 0.065 | [4] 0.11 | [5] -0.032 | [6] -0.014 | [7] 0.014 | [8] 0.078 | [9] -0.158 | [10] -0.018

SRSF2 (UniProt Q01130)
inactive: [1] 0.087 | [2] 0.134 | [3] -0.027 | [4] -0.069 | [5] 0.047 | [6] 0.022 | [7] -0.082 | [8] -0.024 | [9] 0.045 | [10] 0.054

THRAP3 (UniProt Q9Y2W1)
inactive: [1] 0.03 | [2] 0.098 | [3] -0.137 | [4] -0.093 | [5] -0.013 | [6] 0.101 | [7] -0.026 | [8] -0.007 | [9] 0.025 | [10] -0.058

TCOF1 isoform 4 (UniProt Q13428)
inactive: [1] -0.018 | [2] 0.034 | [3] -0.016 | [4] -0.02 | [5] 0.013 | [6] 0.063 | [7] -0.052 | [8] -0.011 | [9] 0.019 | [10] -0.06

SNX2 (UniProt O60749)
UniProt O60749, sequence (O60749 whole entry, looked up): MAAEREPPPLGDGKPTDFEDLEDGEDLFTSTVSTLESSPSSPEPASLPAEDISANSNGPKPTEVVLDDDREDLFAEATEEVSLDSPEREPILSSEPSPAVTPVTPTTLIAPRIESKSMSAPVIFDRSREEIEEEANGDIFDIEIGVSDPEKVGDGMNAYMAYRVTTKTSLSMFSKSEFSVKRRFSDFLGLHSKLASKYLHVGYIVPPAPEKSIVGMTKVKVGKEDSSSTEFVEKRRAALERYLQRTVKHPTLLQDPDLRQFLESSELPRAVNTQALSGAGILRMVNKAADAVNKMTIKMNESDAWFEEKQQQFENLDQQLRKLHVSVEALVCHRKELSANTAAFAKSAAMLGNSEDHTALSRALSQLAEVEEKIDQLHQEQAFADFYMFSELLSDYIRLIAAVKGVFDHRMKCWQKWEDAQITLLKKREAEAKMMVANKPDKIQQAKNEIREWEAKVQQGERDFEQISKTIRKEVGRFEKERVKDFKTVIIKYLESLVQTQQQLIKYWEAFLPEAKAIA
active: [10] -0.332
inactive: [1] -0.129 | [2] -0.053 | [3] 0.093 | [4] 0.026 | [5] -0.102 | [6] -0.08 | [7] 0.005 | [8] 0.054 | [9] -0.003
